Compound activity: PubChem BioAssay, several laboratories
CCHFV vOTU inh – CCHFV vOTU protease inhibitors, primary screen, biochemical, Pep-AMC substrate, fluorescence; Crimean-Congo hemorrhagic fever virus L polyprotein viral ovarian tumor (vOTU) protease …; inhibition, % at 11.5 µM; 370,000 tested, 0.55% active; AID 651958, 2012; note: 0% = vehicle wells with enzyme and 100% = no enzyme wells
RecA splice inh – Mtb RecA intein splicing inhibitors, primary screen, biochemical, fluorescence, HTS; AID 2221, 2009; 290,000 tested, 0.75% active; cell-free RecA intein splicing; Protein RecA (Mycobacterium tuberculosis (strain ATCC 25618 / H37Rv)), P9WHJ3; inhibition, % (concentration not given with the values); in the data active = inhibition above about 30%;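 note: 0% = vehicle wells and 100% = reference inhibitor control wells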
FBA Mtb inh – Mtb FBA enzyme inhibitors, primary screen, biochemical, fluorescence, strain H37Rv; Fructose-bisphosphate aldolase (Mycobacterium tuberculosis (strain ATCC 25618 / H37Rv)), …; purified M. tuberculosis FBA, fluorescence read-out; inhibition, % at 1 µM; 360,000 tested, 2.3% active; AID 588726, 2011; in the data active = inhibition above about 27%;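 note: 0% = vehicle and 100% = reference inhibitor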
Target sequence (P9WQA3 whole entry, looked up): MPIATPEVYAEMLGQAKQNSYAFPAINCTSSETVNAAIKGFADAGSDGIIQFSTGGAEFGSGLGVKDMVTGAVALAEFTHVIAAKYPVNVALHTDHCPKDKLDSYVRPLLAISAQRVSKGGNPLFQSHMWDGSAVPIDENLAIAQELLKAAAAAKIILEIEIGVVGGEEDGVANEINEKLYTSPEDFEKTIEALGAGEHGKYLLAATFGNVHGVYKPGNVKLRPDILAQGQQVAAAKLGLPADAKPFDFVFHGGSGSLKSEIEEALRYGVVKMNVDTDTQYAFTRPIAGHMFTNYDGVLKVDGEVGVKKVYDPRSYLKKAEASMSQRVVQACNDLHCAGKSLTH
GDH-TPI counter – GDH-TPI coupling enzyme inhibitors, primary screen, artefact control for M. tuberculosis FBA inhibitor project, biochemical, absorbance, full deck. 360,000 tested, 1.2% active. GDH-TPI coupled enzyme counterscreen, NADH absorbance. AID 588335, 2011. inhibition, % at 4.8 µM;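 note: 0% = DMSO wells and 100% = wells lacking the enzyme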
* hit, by the source's call; · = no result shown; + = active, no number; ! = not active in a repeat. Sampled rows, rich in hits. Any-hit rate of the full collection: about 4.2%. Cut-off read from the data, not from the text of the source, unless noted: active = inhibition above about 30%; inactive = the rest.

SMILES	CCHFV vOTU inh	RecA splice inh	FBA Mtb inh	GDH-TPI counter
CC(NC(=O)CNC(=O)c1cccc(Cl)c1)c1ccccc1 (centres undefined)	4.3	1.7	0.2	17.2
CN(C)c1ccc(/C=N/n2c(COc3ccccc3)n[nH]c2=S)cc1	19.3	-0.3	0.3	34.6*
COc1ccc(-c2nc3ccccc3o2)cc1OC	-3.4	·	9.9	-5.2
CCOC(=O)c1ccc(N2N=C(C)/C(=C/C=C/c3ccco3)C2=O)cc1	-8.0	-1.5	-1.4	8.7
CCC(=O)c1ccc(OC(=O)c2cccs2)cc1	3.4	31.9*	-0.7	6.4
CCCCn1c(=O)[nH]c(=O)c2c1nc(-c1ccc(C#N)cc1)n2C1CCCC1	-52.8	0.3	166.2*	7.4
CN(C)c1ccc(C(CNS(=O)(=O)c2ccc([N+](=O)[O-])cc2)N2CCCC2)cc1 (centres undefined)	3.9	-2.0	2.1	9.8
Cc1cc(/C=C2\SC(=O)NC2=O)c(C)n1-c1ccc(N2CCOCC2)cc1	11.6	-5.4	1.9	16.9
Nc1ccc(-c2nc3ccccc3[nH]2)cc1	-25.6	·	117.3*	22.6
O=[N+]([O-])c1ccc(O)c(C=Nc2ccc3nc(-c4ccccc4)[nH]c3c2)c1	-189.4	4.1	+	21.1
c1ccc(C2Nc3ccccc3-c3nc4ccccc4n32)cc1 (centres undefined)	-200.4	-2.0	139.2*	18.4
CCCCOC(=O)c1cc(-c2ccc(/C=N/n3cnnc3)o2)ccc1Cl	-5.0	21.9	0.8	31.5*
O=C(O)C(Oc1ccc2c(-c3ccccc3)cc(=O)oc2c1)c1ccccc1 (centres undefined)	4.7	-5.1	-0.3	10.1
O=C(CN1C(=O)S/C(=C\c2cccs2)C1=O)Nc1ccc(C(=O)O)c(O)c1	23.5	3.2	-8.1	48.7*
CCCCC(=O)Nc1ccc2c(c1)nc1n2CCSC1	-5.0	1.7	3.6	4.2
CCN(CC)S(=O)(=O)c1ccc(C(=O)Nc2nnc(NC(=S)Nc3ccccc3)s2)cc1	11.0	1.6	-0.4	41.3*
CCNC(=O)Nc1ccc2c(c1)c(=O)n(C)n2Cc1ccc(Cl)cc1	-155.9	·	+	11.1
CS(=O)(=O)c1ccc(Oc2ccc(-c3nnco3)cc2)c([N+](=O)[O-])c1	-9.5	-2.5	3.4	-2.3
C/C(=N\NC(=O)c1ccccc1)c1ccc(N2CCOCC2)cc1	10.1	1.6	-10.0	31.1*
CC(C)CNC(=O)/C(C#N)=C1\N=C(NC(=O)c2ccco2)c2ccccc21	9.0	1.1	-2.2	29.3
COc1ccc(CC(=O)N/N=C/C=C/c2ccc3c(c2)OCO3)cc1OC	8.1	-3.8	1.1	34.7*
COc1ccccc1C(=O)NC1CCCCN(Cc2cccc(Cl)c2)C1=O (centres undefined)	0.5	·	·	·
COc1ccc(-c2cc3nc[nH]c(=O)c3s2)cc1	-128.2	0.9	+	31.0*
CCOc1ccc(N2C(=O)C(C)CNC2=S)cc1 (centres undefined)	8.2	·	-0.9	9.5
COc1cc(N)c(Cc2nccc3cc(OC)c(OC)cc23)cc1OC	2.9	45.7*	1.2	7.0
SMILES	CCHFV vOTU inh	RecA splice inh	FBA Mtb inh	GDH-TPI counter
C=CCN(C(=O)[C@@H](C1CC1)[C@@H](O)c1ccc(Cl)cc1)c1ccccc1	7.7	·	·	·
Clc1nc2c(ccc3ccccc32)[nH]1	-16.1	1.0	0.9	2.3
COc1cc2c(cc1OC)CN(Cc1ccccc1)CC2	-14.5	-1.9	7.6	16.9
CC(C)n1c(=O)c(C=Nc2ccc(S(N)(=O)=O)cc2)c(O)n(Cc2ccco2)c1=O	-4.4	-2.2	-2.1	32.3*
Cc1ccc(S(=O)(=O)c2c(N)n(NC(=O)C3CC3)c3nc4ccccc4nc23)cc1	-267.2	-45.1	181.0*	22.9
COc1ccc(CN2CCN(c3cc(C)nc4c5c(C)cc(C)nc5nn34)CC2)cc1F	-92.8	-10.4	125.1*	5.0
COc1ccc(N/C=C2/Sc3ccccc3NC2=O)cc1	-6.3	-2.7	-0.4	3.9
O=C(c1cc(C2CC2)on1)N(C1CCCCC1)C1CCOCC1	3.8	·	·	·
CC1CCN(C(=O)c2cc(Cl)nc3ccccc23)CC1	-14.5	-5.5	2.1	-0.7
COC(=O)c1cc(=O)n2c(-c3ccccc3)csc2n1	2.0	1.1	-3.1	0.0
CCS(=O)(=O)c1nc(S(=O)(=O)c2ccc(C)cc2)c(N2CC(C)CC(C)C2)s1 (centres undefined)	8.0	-8.3	-2.3	13.7
COCc1cn(-c2nc3ccccc3s2)nn1	-6.1	·	·	·
CN(C)c1ccc(/C=N/NC(=O)C(=O)N2CCCCCC2)cc1	3.0	·	3.7	35.5*
COc1ccc(-c2c(-c3cc(OC)cc(OC)c3)n(C)c3ccc(-c4ccc(OC)nc4)cc23)cc1	-77.6	·	14.3	12.6
CCOc1ccccc1CNC(=O)c1ccc2nc(N3CCOCC3)sc2c1	-2.0	-1.1	1.3	-9.1
COc1ccc(N=Nc2c(N)nn(C)c2N)cc1	17.1	·	-5.4	60.1*
CCN(CC)CCCNC(=O)c1ccccc1C	-2.3	2.1	1.8	12.0
CC(=O)COc1ccc2c3c(c(=O)oc2c1C)CCCCC3	-59.7	-0.4	115.2*	16.2
O=C(O)c1ccc(N/N=C/c2cc3cc4c(cc3nc2Cl)OCCO4)cc1	15.7	-7.3	7.7	39.2*
CN1C(=O)[C@@H]2[C@H](C1=O)[C@@H]1C(=O)Nc3ccccc3C(=O)N1[C@@H]2c1ccc(Br)cc1	-2.5	2.0	2.4	5.9
COc1cc(/C=N/NC(=O)c2cc(-c3cccs3)nc3ccccc23)ccc1O	-3.7	0.8	7.5	55.6*
COc1cccc(Oc2coc3c(CN4CCOCC4)c(O)ccc3c2=O)c1	-106.3	-8.6	115.4*	25.7
NC(=O)c1sc2cc(C(F)(F)F)cnc2c1-c1cccs1	4.0	-6.9	5.1	9.4
CC1(c2nnnn2-c2ccc3c(c2)OCCO3)CCC(=O)N1Cc1ccc(F)cc1 (centres undefined)	-13.7	·	·	·
COc1ccc(CCNC(=O)C(=O)NCC2OCCN2S(=O)(=O)c2ccccc2)cc1 (centres undefined)	-0.8	-1.8	3.2	18.3
SMILES	CCHFV vOTU inh	RecA splice inh	FBA Mtb inh	GDH-TPI counter
CC1=CCC(C(=O)O)C(C(=O)Nc2ccc(-c3nc4ccc(C)cc4s3)cc2)C1 (centres undefined)	-107.2	5.4	190.4*	37.4*
O=C(Nc1nnc(-c2ccccn2)o1)c1cccc(Cl)c1	-1.2	-0.7	-2.5	13.2
CN(CCO)CC(O)CN(c1ccccc1)c1ccccc1 (centres undefined)	-2.5	-2.1	6.6	3.2
Cc1ccc(C)c(S(=O)(=O)Nc2cc(SCC(=O)O)c(O)c3ccccc23)c1	·	·	-1.2	4.0
O=C(CC1S/C(=N/N=C/c2c[nH]c3ccccc23)NC1=O)Nc1ccccc1 (centres undefined)	25.3	-1.6	-3.6	47.4*
O=c1c2ccccc2c(/C=N/c2nnc(Cc3ccccc3)s2)c(O)n1-c1ccc(Cl)cn1	-11.4	-9.0	18.3	11.7
